# Reference: PubChem BioAssay (NCI)
# Where “and” joins values, the source holds several entries; their conditions need not be identical. Identical values can stand only once. The panel holds about 83,000 compounds, 20% with a hit somewhere; the sample as a whole holds those more often.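 Cell lines were cultured in 96-well plates, exposed to a single compound concentration, and assessed for percent growth 48 hours later.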 Values without a mark were called inactive. Calls of active or inactive are those of the source. How the source made its calls: active means growth percent below 10; inactive means the rest.
# How the values were obtained:
# Experiment in all cases: NCI-60 one-dose screen, 48 h (100 = growth as untreated, 0 = no growth, -100 = all killed)
# [1] = tested on: NCI-H23 lung
# [2] = tested on: NCI-H226 lung
# [3] = tested on: NCI-H322M lung; details: 10 µM unless noted
# [4] = tested on: HOP-62 NSCLC
# [5] = tested on: NCI-H460 lung
# [6] = tested on: HOP-92 NSCLC
# [7] = tested on: NCI-H522 lung
# [8] = tested on: A549/ATCC NSCLC
# [9] = tested on: 786-0 renal
# [10] = tested on: COLO 205 colon
smiles,measurement,setting,value
CC(=O)/C=C/c1ccc(N(CCO)Cc2ccc(C(C)(C)C)cc2)cc1,growth,[1]; 10 µM,75.5%
same,growth,[1]; 100 µM,-70.7% (active)
same,growth,[2]; 10 µM,72.9%
same,growth,[2]; 100 µM,-78.1% (active)
same,growth,[3],-98.7% [100 µM] (active)
same,growth,[4]; 10 µM,78.6%
same,growth,[4]; 100 µM,-92.7% (active)
same,growth,[5]; 10 µM,74.4%
same,growth,[5]; 100 µM,-86% (active)
same,growth,[6]; 10 µM,54.7%
same,growth,[6]; 100 µM,-94.5% (active)
same,growth,[7]; 10 µM,70.1%
same,growth,[7]; 100 µM,-71% (active)
same,growth,[8]; 10 µM,66.3%
same,growth,[8]; 100 µM,-99.3% (active)
same,growth,[9]; 10 µM,87.5%
same,growth,[9]; 100 µM,-93.4% (active)
same,growth,[10]; 10 µM,90.1%
same,growth,[10]; 100 µM,-76.6% (active)
COc1ccc(C(=O)/C=C/c2ccc(OCc3cccc(C(F)(F)F)c3)c(OC)c2)cc1OC,growth,[1]; 10 µM,69.9%
same,growth,[1]; 100 µM,11.1%
same,growth,[2]; 10 µM,81.4%
same,growth,[2]; 100 µM,-12.8% (active)
same,growth,[3],11.7% [100 µM]
same,growth,[4]; 10 µM,111%
same,growth,[4]; 100 µM,5.03% (active)
same,growth,[5]; 10 µM,78.9%
same,growth,[5]; 100 µM,6.09% (active)
same,growth,[6]; 10 µM,79.4%
same,growth,[6]; 100 µM,-17.4% (active)
same,growth,[7]; 10 µM,53.8%
same,growth,[7]; 100 µM,-18.5% (active)
same,growth,[8]; 10 µM,73.1%
same,growth,[8]; 100 µM,14.9%
same,growth,[9]; 10 µM,122%
same,growth,[9]; 100 µM,-3.87% (active)
same,growth,[10]; 10 µM,103%
same,growth,[10]; 100 µM,23.2%
CCC(=C(c1ccc(OCCCN(C)C)cc1)c1ccc(OCCCN(C)C)cc1)c1ccc(Cl)cc1,growth,[1]; 10 µM unless noted,-80% (active)
same,growth,[2]; 10 µM unless noted,-66.8% (active)
same,growth,[3],-96.8% (active)
same,growth,[4]; 10 µM unless noted,-78% (active)
same,growth,[5]; 10 µM unless noted,-71.1% (active)
same,growth,[6]; 10 µM unless noted,-80% (active)
same,growth,[7]; 10 µM unless noted,-66.5% (active)
same,growth,[8]; 10 µM unless noted,-69.9% (active)
same,growth,[9]; 10 µM unless noted,-86.8% (active)
same,growth,[10]; 10 µM unless noted,-67.3% (active)
COc1ccc(Cl)cc1Nc1nc(C(F)(F)F)ccc1C(=O)N/N=C/c1ccc(N(C)C)cc1,growth,[1]; 10 µM unless noted,95.4%
same,growth,[2]; 10 µM unless noted,105%
same,growth,[3],80.8%
same,growth,[4]; 10 µM unless noted,73.6%
same,growth,[5]; 10 µM unless noted,143%
same,growth,[6]; 10 µM unless noted,85.4%
same,growth,[7]; 10 µM unless noted,105%
same,growth,[8]; 10 µM unless noted,97%
same,growth,[9]; 10 µM unless noted,76%
same,growth,[10]; 10 µM unless noted,92.2%
COc1cc(-c2[nH]ncc2Nc2ccc(Cl)cc2)cc(OC)c1OC,growth,[1]; 10 µM unless noted,55.5%
same,growth,[2]; 10 µM unless noted,73.2%
same,growth,[3],64.2%
same,growth,[4]; 10 µM unless noted,50.1%
same,growth,[5]; 10 µM unless noted,73.6%
same,growth,[6]; 10 µM unless noted,60%
same,growth,[7]; 10 µM unless noted,51.5%
same,growth,[8]; 10 µM unless noted,67.6%
same,growth,[9]; 10 µM unless noted,64.3%
same,growth,[10]; 10 µM unless noted,107%
COc1c(NC=O)c2c(c([N+](=O)[O-])c1OC)C(=O)OC2,growth,[1]; 10 µM unless noted,113% and 97.9%
same,growth,[2]; 10 µM unless noted,110% and 103%
same,growth,[3],98.1%
same,growth,[4]; 10 µM unless noted,99.2% and 104%
same,growth,[5]; 10 µM unless noted,115% and 99.9%
same,growth,[6]; 10 µM unless noted,103% and 92.8%
same,growth,[7]; 10 µM unless noted,98.7% and 112%
same,growth,[8]; 10 µM unless noted,95.8% and 101%
same,growth,[9]; 10 µM unless noted,106%
same,growth,[10]; 10 µM unless noted,108% and 114%
COc1cc(/C=N/NC(=O)CCN2c3ccccc3Sc3ccccc32)cc(OC)c1OC,growth,[1]; 10 µM unless noted,71.8%
same,growth,[2]; 10 µM unless noted,79.3%
same,growth,[3],83.2%
same,growth,[4]; 10 µM unless noted,101%
same,growth,[5]; 10 µM unless noted,95.8%
same,growth,[6]; 10 µM unless noted,61.5%
same,growth,[7]; 10 µM unless noted,70.3%
same,growth,[8]; 10 µM unless noted,79%
same,growth,[9]; 10 µM unless noted,96.8%
same,growth,[10]; 10 µM unless noted,105%
C=C1CCC2C3(C)COC(c4ccc(NC(C)=O)cc4)OC3CCC2(C)C1C/C=C1/C(=O)OCC1O (configuration not stated),growth,[1]; 10 µM unless noted,36.4%
same,growth,[2]; 10 µM unless noted,64.5%
same,growth,[3],89%
same,growth,[4]; 10 µM unless noted,85.5%
same,growth,[5]; 10 µM unless noted,66.2%
same,growth,[6]; 10 µM unless noted,72.6%
same,growth,[7]; 10 µM unless noted,29.5%
same,growth,[8]; 10 µM unless noted,35.9%
same,growth,[9]; 10 µM unless noted,57.1%
same,growth,[10]; 10 µM unless noted,82.6%
CN(C)C(=O)c1cc2cnc(Nc3ccc(-c4csc5c(=S)cc(N6CCOCC6)oc45)cc3)nc2n1C1CCCC1,growth,[1]; 10 µM unless noted,7.49% (active)
same,growth,[2]; 10 µM unless noted,15.8%
same,growth,[3],18.4%
same,growth,[4]; 10 µM unless noted,6.1% (active)
same,growth,[5]; 10 µM unless noted,3.26% (active)
same,growth,[6]; 10 µM unless noted,-5.69% (active)
same,growth,[7]; 10 µM unless noted,4.24% (active)
same,growth,[8]; 10 µM unless noted,5.94% (active)
same,growth,[9]; 10 µM unless noted,9.52% (active)
same,growth,[10]; 10 µM unless noted,-33.9% (active)
O=C(/C=C/c1cccc(Oc2ccc(Cl)cc2)c1)c1ccccc1,growth,[1]; 10 µM,90.8%
same,growth,[1]; 100 µM,-57.9% (active)
same,growth,[2]; 10 µM,104%
same,growth,[2]; 100 µM,-63.2% (active)
same,growth,[3],-73% [100 µM] (active)
same,growth,[4]; 10 µM,98.5%
same,growth,[4]; 100 µM,-80.5% (active)
same,growth,[5]; 10 µM,97.3%
same,growth,[5]; 100 µM,-76.6% (active)
same,growth,[6]; 10 µM,111%
same,growth,[6]; 100 µM,-90.7% (active)
same,growth,[7]; 10 µM,89.2%
same,growth,[7]; 100 µM,-64.6% (active)
same,growth,[8]; 10 µM,96.2%
same,growth,[8]; 100 µM,-75.7% (active)
same,growth,[9]; 10 µM,91.3%
same,growth,[9]; 100 µM,-88.9% (active)
same,growth,[10]; 10 µM,104%
same,growth,[10]; 100 µM,-71% (active)
